Laboratory results taken from the supplement of paper PMC9694430.

tested on: LOC_OS03G50450-cb001; assay: thermal shift delta Tm vs DMSO control; higher = stronger stabilization (binding); settings: 12.5 µM; protein concentration 2 µM
Procedure, shortened: (§1)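 Purified, E. coli-expressed rice kinase domain constructs were tested by differential scanning fluorimetry in 96-well plates: 19.5 μl of 2 μM kinase in 100 mM potassium phosphate pH 7.5, 150 mM NaCl, 10% glycerol, 5 × SYPRO Orange, plus compound in DMSO. Fluorescence was read from 25°C to 95°C at 0.05°C/s. Melting temperatures came from Boltzmann fits, and the shift is the triplicate mean relative to protein with DMSO alone.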

| Compound | thermal shift delta Tm |
| --- | --- |
| COc1ccc(CC(=O)Nc2nc3c(s2)CCc2ccccc2-3)cc1OC | 0.29 °C |
| CNS(=O)(=O)Nc1nccc(Cc2c(C)c3ccc(Oc4ncccn4)cc3oc2=O)c1F | 0.4 °C |
| C[C@H](NC(=O)/C(C#N)=C/c1cccc(Br)n1)c1ccccc1 | 0.09 °C |
| COc1ccc(COc2cc3oc(=O)c4cc(C(C)O)ccc4c3cc2OC)cc1 (centres undefined) [Palomid 529 (P529)] | 0.19 °C |
| CC(C)(C)Cn1c(N)nc2ccc(-c3[nH]c(C(C)(C)C)nc3-c3ccc(F)cc3)nc21 | 0.23 °C |
| COc1ccccc1-c1cc(Nc2cccc(CS(N)(=O)=O)c2)ncn1 | 0.51 °C |
| Cn1cnc(N)c2ncnc1-2 [3-Methyladenine (3-MA)] | 0.39 °C |
| C=CC(=O)N[C@H]1CCOC[C@H]1Nc1ncc2cc(-c3c(Cl)c(OC)cc(OC)c3Cl)ccc2n1 | 0.02 °C |
| CCS(=O)(=O)Nc1ccc2c(c1)/C(=C(/Nc1ccc(CN3CCCCC3)cc1)c1ccccc1)C(=O)N2 [Hesperadin] | 2.45 °C |
| Cc1cc(Nc2cc(N3CCN(C)CC3)nc(/C=C/c3ccccc3)n2)n[nH]1 [ENMD-2076 L-(+)-Tartaric acid] | 8.63 °C |
| Cc1ccc(F)c(NC(=O)Nc2ccc(-c3cccc4[nH]nc(N)c34)cc2)c1 [Linifanib (ABT-869)] | 0.4 °C |
| CO[C@H]1C[C@@H]2CC[C@@H](C)[C@@](O)(O2)C(=O)C(=O)N2CCCC[C@H]2C(=O)O[C@H]([C@H](C)C[C@@H]2CC[C@@H](OCCO)[C@H](OC)C2)CC(=O)[C@H](C)/C=C(\C)[C@@H](O)[C@@H](OC)C(=O)[C@H](C)C[C@H](C)/C=C/C=C/C=C/1C [Everolimus (RAD001)] | -0.1 °C |
| CCCCCCCCCCCCCCCCn1cc[n+](Cc2ccccc2)c1C | -1.25 °C |
| O=C(/C=C/c1ccc(O)c(O)c1)c1ccc(O)cc1O [Butein] | 2.26 °C |
| NC(=O)c1ncn([C@@H]2O[C@H](CO)[C@@H](O)[C@H]2O)c1N [AICAR (Acadesine)] | 0.66 °C |
| COCCOc1ccc2c(c1)ncn2-c1ccc2cccc(N3CCC(N)CC3)c2n1 | 0.27 °C |
| CCCCCCCCCCCCCCCCCCOP(=O)([O-])OC1CC[N+](C)(C)CC1 [Perifosine (KRX-0401)] | -2.45 °C |
| COc1ccc(-c2ccc3c(N4CCOCC4)nc(N4C[C@@H](C)O[C@@H](C)C4)nc3n2)cc1CO | -0.08 °C |
| Cc1cc(Nc2nc(N[C@@H](C)c3ccc(F)cc3)c(C#N)cc2F)n[nH]1 | 1.39 °C |

| Compound | thermal shift delta Tm |
| --- | --- |
| O=c1nc(N2CCOCC2)oc2c(-c3cccc4c3sc3ccccc34)cccc12 | 0.04 °C |
| Cn1cc(-c2ccc3nnc(C(F)(F)c4ccc5ncccc5c4)n3n2)cn1 | 0.07 °C |
| Cc1cc(C(C)Nc2ccccc2)c2nc(N3CCOCC3)cc(=O)n2c1 (centres undefined) | 0.33 °C |
| COc1cc(N2CCC(N(C)C)CC2)ccc1Nc1ncc(Cl)c(Nc2ccccc2P(C)(C)=O)n1 | 0.35 °C |
| CC(C)c1cnn2c(NCc3ccccc3)cc(NCCCCCCN)nc12 | 0.34 °C |
| Cc1cc([C@@H](C)Nc2ccccc2C(=O)O)c2nc(N3CCOCC3)cc(=O)n2c1 | 0.63 °C |
| CC(C)NC(=O)C1CCC(n2c(NC(=O)c3ccc(F)cc3)nc3ccc(CN4CCC(C(C)(C)O)CC4)cc32)CC1 (centres undefined) [Belizatinib (TSR-011)] | 0.85 °C |
| COc1ccc(-c2ccc3ncc4c(c3c2)n(-c2ccc(N3CCNCC3)c(C(F)(F)F)c2)c(=O)n4C)cn1 | 0.72 °C |
| CN1CCN(c2ccc3nc(-c4c(N)c5c(F)cccc5[nH]c4=O)[nH]c3c2)CC1 [Dovitinib (TKI-258, CHIR-258)] | 2.43 °C |
| NC(=O)c1ccc2nc(-c3ccc(Oc4ccc(Cl)cc4)cc3)[nH]c2c1 [Chk2 Inhibitor II (BML-277)] | 0.23 °C |
| CC1(C)OCCn2c1nc1c(N3CCOCC3)nc(-c3cnc(N)nc3)nc12 | 0.18 °C |
| C=CC(=O)Nc1cccc(Nc2nc(Nc3ccc(OCCOC)cc3)ncc2F)c1 | 3.26 °C |
| NC(=O)c1cnc(N[C@@H]2CCCC[C@@H]2N)nc1Nc1cccc(-n2nccn2)c1 | 3.61 °C |
| CNC(=O)c1cc(Oc2ccc3nc(N[C@@H]4CCCC[C@H]4O)sc3c2)ccn1 | 0.65 °C |
| CCn1c2ccccc2c2cc(Nc3ccnc(NCCCN4CCOCC4)n3)ccc21 | 0.22 °C |
| CCC(=O)Nc1cccc(Oc2nc(Nc3ccc(N4CCN(C)CC4)cc3OC)ncc2Cl)c1 | 0.69 °C |
| CN1CCN(c2nc(C3=C(c4c[nH]c5ccccc45)C(=O)NC3=O)c3ccccc3n2)CC1 [Sotrastaurin] | 0.36 °C |
| C=CCc1ccc(O)c(-c2ccc(O)c(CC=C)c2)c1 [Honokiol] | 0.5 °C |

tested on: LOC_OS03G50810-cb003; assay: as above; settings: 12.5 µM; protein concentration 2 µM
Procedure, shortened: as §1

| Compound | thermal shift delta Tm |
| --- | --- |
| COc1ccc(CC(=O)Nc2nc3c(s2)CCc2ccccc2-3)cc1OC | 0.43 °C |
| CNS(=O)(=O)Nc1nccc(Cc2c(C)c3ccc(Oc4ncccn4)cc3oc2=O)c1F | 0.57 °C |
| C[C@H](NC(=O)/C(C#N)=C/c1cccc(Br)n1)c1ccccc1 | -1.35 °C |
| COc1ccc(COc2cc3oc(=O)c4cc(C(C)O)ccc4c3cc2OC)cc1 (centres undefined) [Palomid 529 (P529)] | 0.52 °C |
| CC(C)(C)Cn1c(N)nc2ccc(-c3[nH]c(C(C)(C)C)nc3-c3ccc(F)cc3)nc21 | 0.13 °C |
| COc1ccccc1-c1cc(Nc2cccc(CS(N)(=O)=O)c2)ncn1 | 0.56 °C |
| Cn1cnc(N)c2ncnc1-2 [3-Methyladenine (3-MA)] | 0.4 °C |
| C=CC(=O)N[C@H]1CCOC[C@H]1Nc1ncc2cc(-c3c(Cl)c(OC)cc(OC)c3Cl)ccc2n1 | -0.2 °C |
| CCS(=O)(=O)Nc1ccc2c(c1)/C(=C(/Nc1ccc(CN3CCCCC3)cc1)c1ccccc1)C(=O)N2 [Hesperadin] | 11.8 °C |
| Cc1cc(Nc2cc(N3CCN(C)CC3)nc(/C=C/c3ccccc3)n2)n[nH]1 [ENMD-2076 L-(+)-Tartaric acid] | 7.35 °C |
| Cc1ccc(F)c(NC(=O)Nc2ccc(-c3cccc4[nH]nc(N)c34)cc2)c1 [Linifanib (ABT-869)] | 0.8 °C |
| CO[C@H]1C[C@@H]2CC[C@@H](C)[C@@](O)(O2)C(=O)C(=O)N2CCCC[C@H]2C(=O)O[C@H]([C@H](C)C[C@@H]2CC[C@@H](OCCO)[C@H](OC)C2)CC(=O)[C@H](C)/C=C(\C)[C@@H](O)[C@@H](OC)C(=O)[C@H](C)C[C@H](C)/C=C/C=C/C=C/1C [Everolimus (RAD001)] | 0.05 °C |
| CCCCCCCCCCCCCCCCn1cc[n+](Cc2ccccc2)c1C | -4.07 °C |
| O=C(/C=C/c1ccc(O)c(O)c1)c1ccc(O)cc1O [Butein] | 2.72 °C |
| NC(=O)c1ncn([C@@H]2O[C@H](CO)[C@@H](O)[C@H]2O)c1N [AICAR (Acadesine)] | 0.55 °C |
| COCCOc1ccc2c(c1)ncn2-c1ccc2cccc(N3CCC(N)CC3)c2n1 | 8.81 °C |
| CCCCCCCCCCCCCCCCCCOP(=O)([O-])OC1CC[N+](C)(C)CC1 [Perifosine (KRX-0401)] | -1.54 °C |
| COc1ccc(-c2ccc3c(N4CCOCC4)nc(N4C[C@@H](C)O[C@@H](C)C4)nc3n2)cc1CO | -0.07 °C |
| Cc1cc(Nc2nc(N[C@@H](C)c3ccc(F)cc3)c(C#N)cc2F)n[nH]1 | 4.44 °C |

| Compound | thermal shift delta Tm |
| --- | --- |
| O=c1nc(N2CCOCC2)oc2c(-c3cccc4c3sc3ccccc34)cccc12 | -0.24 °C |
| Cn1cc(-c2ccc3nnc(C(F)(F)c4ccc5ncccc5c4)n3n2)cn1 | 0.22 °C |
| Cc1cc(C(C)Nc2ccccc2)c2nc(N3CCOCC3)cc(=O)n2c1 (centres undefined) | -0.02 °C |
| COc1cc(N2CCC(N(C)C)CC2)ccc1Nc1ncc(Cl)c(Nc2ccccc2P(C)(C)=O)n1 | 5.58 °C |
| CC(C)c1cnn2c(NCc3ccccc3)cc(NCCCCCCN)nc12 | 0.19 °C |
| Cc1cc([C@@H](C)Nc2ccccc2C(=O)O)c2nc(N3CCOCC3)cc(=O)n2c1 | 0.56 °C |
| CC(C)NC(=O)C1CCC(n2c(NC(=O)c3ccc(F)cc3)nc3ccc(CN4CCC(C(C)(C)O)CC4)cc32)CC1 (centres undefined) [Belizatinib (TSR-011)] | 3.76 °C |
| COc1ccc(-c2ccc3ncc4c(c3c2)n(-c2ccc(N3CCNCC3)c(C(F)(F)F)c2)c(=O)n4C)cn1 | 2.17 °C |
| CN1CCN(c2ccc3nc(-c4c(N)c5c(F)cccc5[nH]c4=O)[nH]c3c2)CC1 [Dovitinib (TKI-258, CHIR-258)] | 4.84 °C |
| NC(=O)c1ccc2nc(-c3ccc(Oc4ccc(Cl)cc4)cc3)[nH]c2c1 [Chk2 Inhibitor II (BML-277)] | 0.22 °C |
| CC1(C)OCCn2c1nc1c(N3CCOCC3)nc(-c3cnc(N)nc3)nc12 | 0.33 °C |
| C=CC(=O)Nc1cccc(Nc2nc(Nc3ccc(OCCOC)cc3)ncc2F)c1 | 3.81 °C |
| NC(=O)c1cnc(N[C@@H]2CCCC[C@@H]2N)nc1Nc1cccc(-n2nccn2)c1 | 0.99 °C |
| CNC(=O)c1cc(Oc2ccc3nc(N[C@@H]4CCCC[C@H]4O)sc3c2)ccn1 | 0.6 °C |
| CCn1c2ccccc2c2cc(Nc3ccnc(NCCCN4CCOCC4)n3)ccc21 | 0.04 °C |
| CCC(=O)Nc1cccc(Oc2nc(Nc3ccc(N4CCN(C)CC4)cc3OC)ncc2Cl)c1 | 1.06 °C |
| CN1CCN(c2nc(C3=C(c4c[nH]c5ccccc45)C(=O)NC3=O)c3ccccc3n2)CC1 [Sotrastaurin] | 1.38 °C |
| C=CCc1ccc(O)c(-c2ccc(O)c(CC=C)c2)c1 [Honokiol] | 0.47 °C |
